Experimental findings from PubChem BioAssay are described below.

Inconclusive results are not listed. Unmarked numbers belong to inactive results. Active and inactive are the calls of the source.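 How the source made its calls: active means viability at or below 27.92% in each of two runs, the all-compound median minus 4 SD; inconclusive means no clear call, values can overlap the other calls; inactive means the rest.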

A short description of this test: viability of PTEN-null HCT116 cells – cell-based, HCT116 clonal line, CellTiter-Glo, pilot screen (AID 824).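 Further: 0% = 20 µM Hyamine control and 100% = vehicle cell control.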 Particulars: HCT116 PTEN-deleted viability, 60 h, at 10 µM, stronger effect = lower value. In general terms: Cellular ATP, detected with luciferase, serves as a proxy for viable cell number.
A word on the viability: it is a read-out of living cells in per cent, often relative to untreated cells. In the case of `COc1cc(NS(=O)(=O)c2ccc(NC(=O)COc3ccc(C)cc3)cc2)nc(OC)n1`, the viability is 102%.
Next, `CCN(CC)S(=O)(=O)c1ccc2oc(C(=O)NCC3COc4ccccc4O3)c(C)c2c1` (centres undefined): 56.5%; `COc1cc(C)c(C(C)C)cc1S(=O)(=O)n1cnc(C)c1`: 37.8%; `NC(=O)CCn1nc(-c2ccccc2)c2ccccc2c1=O`: 96.8%.
The result for `Cc1cc(NS(=O)(=O)c2ccccc2)cc(Cl)c1O` reads 86.2%; that for `COCCNC(=O)c1ccc2c(=O)n(CCOC)c(=O)[nH]c2c1`, 91.3%.
Take `CCn1cc(C(=O)NCCCN2CC(C)CC(C)C2)c2cc(OC)c(OC)cc2c1=O` (centres undefined): the viability is 97.5%.
For `CCOC(=O)N1CCN(C(=O)c2oc3ccc(S(=O)(=O)N4CC(C)CC(C)C4)cc3c2C)CC1` (centres undefined), the viability was 42.5%.
The result for `Cc1cc(S(=O)(=O)N2CCN(Cc3ccc4c(c3)OCO4)CC2)cc(C)c1N1CCCC1=O` reads 53.6%; that for `CCCn1c(CN2CCN(c3cccc(Cl)c3)CC2)nc2c1c(=O)n(C)c(=O)n2C`, 54%; that for `CCOC(=O)COc1cccc2c(=O)n(CC(=O)NCc3ccc4c(c3)OCO4)ccc12`, 27.3% (active).
For the compound `COC(=O)CNC(=O)Cn1cnc2sc(C)c(S(=O)(=O)N3CCC(C)CC3)c2c1=O`, the viability is 99.2%.
Consider `Cc1ccc(N(CC(=O)Nc2ccc(S(=O)(=O)N3CCOCC3)cc2)S(C)(=O)=O)cc1C`, for which the viability was 84.2%.
Take `CC(=O)c1ccc(C(=O)Nc2nnc(-c3ccc(Cl)cc3)o2)cc1`: the viability was 22.3% (active).
